# From PubChem BioAssay AID1347076 (National Center for Advancing Translational Sciences (NCATS), 2019)
# Screen size: about 400,000 compounds; about 13,000 (3.2%) were called active. Roughly 18% stayed inconclusive and do not appear here. Only a selection was taken, and actives are over-represented in it overall. Unmarked numbers belong to inactive results. The call rests on the fitted dose curve; in most records, active means well fitted cell-killing curve with a large enough effect; inconclusive means small, poorly fitted or top-dose-only effect, or effect the other way; inactive means flat fitted curve, though single readings scatter.
# Experiment: qHTS assay for MDR1-selective chemotherapeutics: Primary screen using the drug-selected MDR subline cells KB-V1; further: nearly all actives have a fitted effect of over 60% in size
# Settings: KB-V1 MDR cells viability, CellTiter-Glo, 72 h; series mostly up to 46.1 µM; activity change, negative = cytotoxicity: at the top concentration
# Outline: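 qHTS viability screen in drug-selected KB-V1 MDR cells: 72 h compound treatment at 37 degrees C, ATP luminescence end point.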
# On the % scale 0 is the no-effect control and ±100 the full control effect; potency means the concentration at half of the fitted maximal effect.
Compound,"activity change, negative = cytotoxicity",Potency
Cc1cc(Br)cn2c(Cc3cccc(F)c3)c(-c3cccc(Br)c3)nc12,12.7%,
CC1(C(=O)NS(=O)(=O)c2ccccc2Cl)CCN1C(=O)c1cccc(F)c1 (stereo unspecified),2.05%,
C=CCN1CCN(c2ccncc2S(=O)(=O)N2CCN(C)CC2)CC1,-1.22%,
O=C(NCC(F)(F)F)c1ccc(S(=O)(=O)NCCc2ccc3c(c2)OCCO3)cc1,-0.75%,
CCc1ccc(NC(=O)Cn2nc(C)c([N+](=O)[O-])c2C)cc1,3%,
FC(F)(F)c1cccc(Nc2ncnc3ccccc23)c1,,18.4 µM (active)
CN(Cc1ccc(C(F)(F)F)cc1)C(=O)[C@H]1O[C@@H](n2cnc3c(N)ncnc32)[C@H](O)[C@@H]1O,-2.71%,
CCOCCn1ccc2c(OCC(=O)NCc3ccc(C)cc3)cccc2c1=O,-4.93%,
CCc1nc2ccc(C(=O)Nc3ccc(OC)c(OC)c3)cn2c1N(C)C(=O)c1cccc(OC)c1,3.04%,
CC(=O)Nc1nonc1-c1nc2ccccc2n1Cc1ccccn1,-6.93%,
COc1ccc(C(=O)Nc2cccc(NC(=O)c3ccc(OC)cc3OC)n2)c(OC)c1,-11.6%,
COc1ccc(CCNC(=O)c2cc(-c3ccc4c(c3)OCO4)on2)cc1OC,-20.7%,
COC(=O)c1ccccc1NC(=O)Cn1c(=O)cc(C)c2c(C)nn(-c3cccc(Cl)c3C)c21,3.13%,
COc1cccc(CNC(=O)CN2C(=O)CCc3cc(S(=O)(=O)N4CCOCC4)ccc32)c1,-9.66%,
COc1ccccc1NC(=O)CN(c1ccccc1OC)S(=O)(=O)c1ccccc1,0%,
Cc1c(C)c(C)c2[nH]c(=S)[nH]c2c1C,,3.66 µM (active)
COc1ccc2[nH]c(C(=O)N3CCN(C)CC3)c(C)c2c1,13.6%,
Clc1ccccc1SCc1nc2ccccc2[nH]1,,20.6 µM (active)
Cc1nc(NC(=O)CN(C)S(=O)(=O)c2ccc(Cl)cc2)sc1C,,14.6 µM (active)
COc1ccc(NC(=O)C2Cc3c(-c4cccc(NC(C)=O)c4)ccnc3O2)cc1OC (stereo unspecified),-18.5%,
Cc1cc(C(=O)N2CCCC2(C)C(=O)O)c(C)o1 (stereo unspecified),2.01%,
CN1CCN(C(=O)CCc2nc(-c3ccc(Cl)cc3)no2)CC1,-19%,

Compound,"activity change, negative = cytotoxicity",Potency
COc1ccc(CCNC(=O)C(=O)NCC2CCCN2S(=O)(=O)c2cccs2)cc1OC (stereo unspecified),-25.2%,
O=C(c1cc(C2CCCCN2S(=O)(=O)c2ccccc2)on1)N1CCOCC1 (stereo unspecified),4.3%,
COc1ccc(S(=O)(=O)N2CCOCC2)cc1NC(=O)CC1CC2CCC1C2 (stereo unspecified),-15.9%,
CCC(Oc1ccccc1)C(=O)OCC(=O)Nc1c(C)nn(-c2ccccc2)c1C (stereo unspecified),19.3%,
CCC(=O)N1c2ccccc2CC1C(=O)N1CCN(c2cccc(OC)c2)CC1 (stereo unspecified),-2.51%,
Cc1ccc(S(=O)(=O)N2CCOCC2)cc1C(=O)NC(=S)N(Cc1ccccc1)C(C)C,,11.6 µM (active)
CC1(C)CN(CCc2ccccc2)C(=O)[C@H]1CC(=O)Nc1ccc(Br)cc1,-1.58%,
CCN1CCN(CCNC(=O)c2ccc3c(c2)NC(=O)/C(=C\c2cccc(Cl)c2)S3)CC1,16.5%,
Cc1ccc(C)c(NC(=O)CCC(=O)NNC(=O)c2cccs2)c1,24.8%,
COc1ccc(-c2[nH]nc(-c3ccccc3)c2-c2nc3ccccc3[nH]2)cc1,-2.23%,
O=c1c2ccccc2n(Cc2cccc(Cl)c2)c(=O)n1Cc1ccccc1,0%,
CC(=NCc1ccco1)c1c(C(F)(F)F)[nH]n(-c2nc3ccccc3s2)c1=O,,9.2 µM (active)
CCc1c(-c2ccc(F)cc2)ncn1Cc1cccc(-c2ccccc2)c1,,23.1 µM (active)
COc1cccc(/C=C/C(=O)OCC(=O)N2CCN(c3ccccc3)CC2)c1,-12.1%,
CCn1c(SCC(=O)Nc2nccs2)nnc1-c1ccco1,-3.3%,
CC(C)c1ccc(NC(=O)CN(C)S(=O)(=O)c2ccc3c(c2)c(=O)n(C)c(=O)n3C)cc1,-2.65%,
O=C1NC[C@H](Cc2ccc(O)cc2)N(C[C@H]2CCCN2C[C@H](Cc2ccccc2)N2C[C@H](Cc3ccccc3)N(CCc3ccccc3)C(=O)C2=O)C1=O,10.8%,
O=C1CCCC2=C1[C@@]1(CCC(c3ccccc3)C1)N=C(Nc1nc3ccccc3o1)N2 (stereo partly specified),-23.4%,
Cc1cc(Nc2ccc(Br)cc2)nc2ccccc12,0%,
C[C@@H]1CN([C@H](C)CO)S(=O)(=O)c2ccc(C#CC3CCCCC3)cc2O[C@H]1CN(C)C(=O)Cc1ccncc1,0%,
COc1ccc(NC(=O)COC(=O)C2COc3ccccc3O2)cc1 (stereo unspecified),18.6%,
CC(C)Cc1ccc(S(=O)(=O)N2CCN(C(=O)c3ccco3)CC2)cc1,,7.31 µM (active)

Compound,"activity change, negative = cytotoxicity",Potency
O=C(O)C1CCCN1c1nc(Cl)ccc1[N+](=O)[O-] (stereo unspecified),21.7%,
OC(COc1ccccc1)CN1CCN(c2cccc(Cl)c2)CC1 (stereo unspecified),0.123%,
CSc1nc2ccc(S(=O)(=O)N3CCc4ccccc43)cc2s1,,3.66 µM (active)
COCCn1c(C)cc(C(=O)CSc2ncnc3sc4c(c23)CCC4)c1C,-0.688%,
O=C(Nc1ccccn1)C1CCN(S(=O)(=O)c2ccccc2)CC1,,18.4 µM (active)
CCCc1nc2ccccc2n1C(C)C(=O)NC(C)(C)C (stereo unspecified),-9.93%,
COCCNCCOCCOc1cccc(OC)c1,7.45%,
CC(NC(=O)CC1SC(N)=NC1=O)c1ccccc1 (stereo unspecified),-19%,
CC(C)CN1C(=O)CN(S(C)(=O)=O)CC1(C)C(=O)NCc1ccccc1 (stereo unspecified),10.6%,
COc1ccc(S(=O)(=O)NC(=O)C2(C)CCN2C(=O)COc2ccc(Cl)cc2)cc1 (stereo unspecified),4.3%,
O=C(C[C@H]1C[C@@H]2c3cc(NC(=O)C4CCC4)ccc3O[C@@H]2[C@H](CO)O1)NC1CCCCC1,10.9%,
Cc1ccc(C(NC(=O)C2CCN(CCOc3ccc(Cl)cc3Cl)CC2)c2ccccn2)cc1 (stereo unspecified),0.551%,
Cc1ccc(OCCSc2nc3ccc(NC(=O)COc4ccc(C)cc4)cc3s2)cc1,19.9%,
COc1cccc(CNC(=O)CCC(=O)N2CC3CCCN3c3ccccc32)c1 (stereo unspecified),21.6%,
CCCCn1nnnc1C(c1cc2ccccc2o1)N(C)Cc1ccc(Cl)c(Cl)c1 (stereo unspecified),-11%,
COC(=O)[C@]12CCCCC=C1N(Cc1ccccc1)C(=O)[C@H](CC(=O)NCc1ccc(C)o1)C2,-6.44%,
CC1CCCCN1CC(=O)N1CCCc2c1c(=O)oc1ccc(OCc3ccccc3)cc21 (stereo unspecified),-18%,
CCOC(=O)c1c(-c2cccc(C)c2)csc1NC(=O)c1c(-c2ccccc2)noc1C,,11.6 µM (active)
CCOC(=O)c1c(NC(=O)CSc2nnc(Cc3csc(N)n3)n2C)sc(C)c1C,4.84%,
CCCS(=O)(=O)NC(=O)C1(C)CCN(C(=O)c2sccc2C)C1 (stereo unspecified),2.03%,
NC1=NC(=O)C(Cc2cccc(Cl)c2Cl)S1 (stereo unspecified),,18.4 µM (active)
CCn1c(Cc2ccc(OC)cc2)nnc1SCC(=O)Nc1ccc(N2CCOCC2)cc1,-26.1%,
